# Assay outcomes: PubChem, several laboratories
# Most compounds without a hit are left out; they make up all but 3.7% or so of the library.
# BJeLR lethal = BJeLR cell viability loss; BJeLR (HRASV12) viability, CellTiter-Glo ATP luminescence, 48 h; AID 1554; 300,000 tested, 0.17% active; inhibition, % (concentration not given with the values); in the data active = inhibition above about 50%; inconclusive = no clear call, values can overlap the other calls
# Anthrax LF inh2 = inhibitors of Bacillus anthracis lethal factor protease. multiplex microsphere protease cleavage assay, LF. AID 588501. 360,000 tested, 0.12% active. P15917. inhibition, % at 10 µM; also: plate controls were buffer without enzyme for full effect and enzyme alone for no effect
# Vc quorum ag = quorum light induction in luxS cqsA deficient V. cholerae. V. cholerae BH1578 lux reporter, luminescence, 6 h. AID 588436. 350,000 tested, 0.16% active. activation, % at 18.7 µM; in the data active = activation mostly above about 9.7%, no sharp cut-off; inconclusive = no clear call, values can overlap the other calls; inactive = mostly below about 3.7%
# BoNT-A LC inh2 = inhibitors of Botulinum neurotoxin A light chain protease; multiplex microsphere protease substrate cleavage, flow cytometry; inhibition, % at 10 µM; 360,000 tested, 0.17% active; AID 588499; also: plate controls were buffer without enzyme for full effect and enzyme alone for no effect
# Bead autofluor = counter-screen for toxin protease inhibitors: compound fluorescence. compound autofluorescence counterscreen, microsphere flow cytometry; hits give high values. fluorescence intensity (test concentration not listed). 360,000 tested, 3.1% active. AID 624483; in the data active = fluorescence intensity above about 16000; inconclusive = no clear call, values can overlap the other calls
# BoNT F protease = blocks Botulinum neurotoxin F light chain protease | inhibition, % at 10 µM | Multiplex microsphere protease cleavage assay, flow cytometry | AID 588497 | 360,000 tested, 0.22% active; in the data active = inhibition above about 35%, passing the limit was not always enough; inconclusive = no clear call, values can overlap the other calls; also: plate controls were buffer without enzyme for full effect and enzyme alone for no effect
# * = called active by the depositor; i = inactive; u = inconclusive; x = no result shown. Rule as the data show it, unless noted: active = inhibition above about 30%; inconclusive = no clear call, values can overlap the other calls; inactive = below that.
SMILES,BJeLR lethal,Anthrax LF inh2,Vc quorum ag,BoNT-A LC inh2,Bead autofluor,BoNT F protease
COc1ccc2[nH]c(=O)c(CN(C(=O)c3ccncc3)C(C)C)cc2c1,-9,-2,-1,0,2505,-4
O=C(c1[nH]c(C(F)(F)F)nc1-c1ccccc1)N1CCN(c2ncccn2)CC1,x,4,x,1,5248,-7
O=C(Cc1ccccc1)N1CCC(c2nc(-c3ccc(F)cc3)no2)CC1,-2,-10,i,10,16726*,12
CCOC(=O)c1nnn(-c2nonc2N)c1-c1ccccc1,4,-1,i,0,23505*,1
CCC(=O)Nc1ccc(S(=O)(=O)Nc2nccs2)cc1,-8,3,i,1,3203,-8
COc1ccc(CNc2oc(C)nc2C#N)cc1,-13,1,-3,u,20862*,-4
COc1ccc(-c2cnn3c4c(c(C)nc23)CCN4C2CCCC2)cc1OC,0,-2,i,-2,17372*,-4
c1ccc(Cn2nnc3c(N4CCN(Cc5ccc6c(c5)OCO6)CC4)ncnc32)cc1,5,-1,0,-1,24167*,-4
CC(=O)NC(Cc1cc(C)ccc1C)C(=O)N1CCN(C(=O)Nc2ccc(C(C)=O)cc2)CC1 (stereo not drawn),-4,-4,2,u,17945*,-6
Cc1nc(SCC(=O)NCc2ccc3c(c2)OCO3)c(C#N)c2c1CCCC2,1,-1,-3,-1,4933,-5
COCCc1ccc(OC2(C)CCN(Cc3ccc(OC)c4ccccc34)C2)cc1 (stereo not drawn),x,-2,i,0,3871,-8
C=CCN1C(=O)c2ccc(C(=O)N(C)CC(=O)Nc3ccccc3Cl)cc2C1=O,2,1,-1,0,5728,0
CC1(C)CC(=O)C2=C(C1)c1c(ccc3ccccc13)NC2c1ccc(C(=O)O)cc1 (stereo not drawn),6,-9,-1,-1,3009,-10
O=C(Nc1nnc(C2CCCO2)s1)c1ccc(Br)cc1 (stereo not drawn),x,-4,0,0,23157*,0
CCOc1cccc(CNC2CN3CCC2CC3)c1 (stereo not drawn),5,-2,0,u,16409*,-1
Cn1cccc1/C=C1\SC(=Nc2ccccc2)NC1=O,29,13,-1,2,3910,36*
Cc1ccc(C(=O)Nc2cccnc2)cc1C,x,-9,i,0,4001,6
O=C(Nc1ccc(CN2CCOCC2)cc1)c1cccs1,-9,-3,i,1,22111*,2
c1ccc(CCn2c(C3CC3)nc3ccccc32)cc1,-2,0,i,0,16345*,-5
COc1cc(C(=O)NNC(=O)CNC(=O)C2CCCCC2)ccc1OC(C)C,x,7,-1,0,3126,0
Cc1cccc2cc(C(c3nnnn3Cc3ccccc3)N3CCCc4ccccc43)c(=O)[nH]c12 (stereo not drawn),19,5,1,u,23808*,2
CC(NC(=O)/C=C/c1ccc(Br)cc1)c1ccccc1 (stereo not drawn),-10,-1,0,0,1977,-6
CC(C)CC(=O)N1CCC(O)(CS(=O)(=O)Cc2ccccc2Cl)CC1,8,-2,i,u,21027*,-7
CN[C@@H](CO)C(=O)NC[C@H]1O[C@@H](n2cnc3c(N)ncnc32)[C@H](O)[C@@H]1O,x,6,x,0,5779,-2
Cc1ccc(S(=O)(=O)N2CCOCC2)cc1NC(=O)COC(=O)CSc1ccc(Br)cc1C,2,2,-2,2,22185*,2
SMILES,BJeLR lethal,Anthrax LF inh2,Vc quorum ag,BoNT-A LC inh2,Bead autofluor,BoNT F protease
COc1ccc(CN2CCCC(C(=O)c3ccc(Cl)cc3)C2)c(O)c1 (stereo not drawn),-14,4,-1,5,3167,35*
CCCC(=O)N1CCC1(C)C(=O)Nc1cc(OC)ccc1OC (stereo not drawn),x,-5,i,0,2966,-3
CCOC(=O)c1c(C)[nH]c(C(=O)OCC(=O)Nc2cc(C)ccc2OC)c1C,-4,-2,i,0,3146,1
COC(=O)Nc1ccc(S(=O)(=O)N2CCN(C)CC2)cc1,2,-3,0,-1,3352,7
CC(C)(C)c1cnnn1-c1ccc(C=O)cc1,-4,-4,0,-3,24224*,-4
O=C(NCCN1CCC(n2c(=O)[nH]c3ccccc32)CC1)c1c(F)cccc1F,x,-10,x,0,4433,-2
COc1cc(-c2nc(-c3cccnc3)no2)cc(OC)c1OC,-4,1,i,0,2042,1
